# According to the supplement of paper PMC9897528:
# Test system: Scedosporium aurantiacum CBS 136046
# Experiment: growth inhibition relative to DMSO control (OD600); higher = more antifungal activity, active = 80 or more; extreme values may be limits of the assay
# Details: 5 µM; 72 h; 37 °C
# 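Also: conidia screened in RPMI 1640 medium under 5% CO2, growth read by spectrophotometer, medium with 0.5% DMSO serving as the untreated reference.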
row,Structure (SMILES),growth inhibition
1,CCN(CC)CCn1c(=N)n(CC(O)COc2ccc(Cl)cc2Cl)c2ccccc21 (stereo not drawn),10.2% (inactive)
2,Nc1nnnn1CCOc1c2[nH]c3ccc(Cl)cc3c2cc2c1[nH]c1ccc(Cl)cc12,49.3% (inactive)
3,O=C(Cc1ccccc1F)Nc1nc2ccccc2[nH]1,23.9% (inactive)
4,CCCCc1ccc(S(=O)(=O)Nc2cc(C)on2)cc1,2.13% (inactive)
5,O=C(O)[C@H]1C2CCC(CC2)[C@@H]1Nc1nc(-c2c[nH]c3ncc(F)cc23)ncc1F,10.2% (inactive)
6,CN(C)CCNC(=O)c1cccc2cccnc12,2.13% (inactive)
7,Cc1nc2ccc(Cl)cc2c(-c2ccccc2)c1CC(=O)O,14.2% (inactive)
8,C(=C\c1nc2ccccc2[nH]1)/c1ccc2c(c1)OCO2,17.1% (inactive)
9,OCCCCn1cnc2c(O)nc(NCc3ccc(Cl)c(Cl)c3)nc21,5.51% (inactive)
10,O=C(NNC(=S)Nc1ccc(Cl)cc1)c1ccncc1,10.8% (inactive)
11,O=C1NC(=O)C(Br)=C1Br,24.4% (inactive)
12,O=C(c1ccccc1)N1CCN(c2ccccc2NC(=O)C(Cl)(Cl)Cl)CC1,33.8% (inactive)
13,NC(=O)c1[nH]c2ccc(S(N)(=O)=O)cc2c1-c1ccccc1,34.5% (inactive)
14,O=C1NC(=S)N/C1=C\c1cc(Br)cc(Br)c1O,12.6% (inactive)
15,O=C(CP(=O)(O)O)NCCc1cccc(Oc2ccccc2)c1,31.5% (inactive)
16,CONC(=N)c1ccc(-c2ccc(-c3ccc(C(=N)NOC)cc3)o2)cc1,29.9% (inactive)
17,CCOCc1nc2c(N)nc3ccccc3c2n1CC(C)(C)O,14.6% (inactive)
18,CC(=O)Oc1ccccc1C(=O)Nc1ncc([N+](=O)[O-])s1,12.7% (inactive)
19,CCc1cc(O)c(Oc2cccnc2N)cc1F,12.4% (inactive)

row,Structure (SMILES),growth inhibition
1,COc1c(F)c(F)cc2c(=O)c(C(=O)O)cn(C3CC3)c12,43.8% (inactive)
2,Cc1cc(CCCOc2c(C)cc(-c3noc(C(F)(F)F)n3)cc2C)on1,9.58% (inactive)
3,O=C(Cn1cnc2ccccc2c1=O)Nc1ccccc1,1.51% (inactive)
4,O=C(Nc1ccc(F)cc1)c1nn(-c2ccccc2)c(=O)cc1Cl,32.8% (inactive)
5,CCC(C)(C)c1ccc(CC(C)CN2C[C@@H](C)O[C@@H](C)C2)cc1 (stereo partly drawn),84.7% (active)
6,Fc1ccc(-n2cc(Cn3c(-c4cccc(F)c4)nc4ccccc43)nn2)cc1,17.9% (inactive)
7,Cc1cc(-c2ccccc2)c(C(=O)C(=O)Nc2ccc(N3CCN(c4ncc(F)cn4)CC3)cc2)n1C,81.8% (active)
8,Cc1cccc(CC(=O)N[C@H]2CCOC2=O)c1,16.6% (inactive)
9,CC(C)=CCC/C(C)=C/CNCCNC1C2CC3CC(C2)CC1C3 (stereo not drawn),61.4% (inactive)
10,COc1ccc(NS(=O)(=O)c2ccc(Cl)s2)cn1,11.2% (inactive)
11,COC(=O)Nc1nc2cc([S+]([O-])c3ccccc3)ccc2[nH]1 (stereo not drawn),0.624% (inactive)
12,Nc1nc(N)c2c(Sc3ccccc3)cccc2n1,18% (inactive)
13,COc1ccc(SC(=O)N[C@H](CCC(=O)O)C(=O)O)cc1,24.2% (inactive)
14,Cc1c[nH]c(=O)nc1NCc1ccccc1,10.8% (inactive)
15,O[C@@](Cn1cnnn1)(c1ccc(F)cc1F)C(F)(F)c1ccc(-c2ccc(OCC(F)(F)F)cc2)cn1,47.1% (inactive)
16,Nc1nc(O)c(Br)c(-c2cccc(Cl)c2)n1,4.65% (inactive)
17,COc1ccc2sc3c(c2c1)NC(C)CNC3=O (stereo not drawn),7.39% (inactive)
18,C[C@@H](O)[C@H](N)C(=O)NS(=O)(=O)c1cccc(-c2ccc3[nH]ncc3c2)c1,21% (inactive)
19,O=C1CCC(N2C(=O)c3ccccc3C2=O)C(=O)N1 (stereo not drawn),22.9% (inactive)
